This note sets out measurements from PubChem BioAssay (EPA / NIEHS).

Active and inactive are the calls of the source. The calls were made as follows: active = hit-call score of the fitted dose curve at least 0.9, where 1 is the maximum; inconclusive = response in the unintended direction; inactive = score below 0.9.

The assay can be described thus: Tanguay_ZF_120hpf_MORT_legacy: (Legacy) Oregon State University Tanguay Lab 120 Hour Post-fertilization zebrafish Assay for Mortality (AID 2283633). As to the method: Tanguay_ZF_120hpf_legacy is a whole embryo, multiplexed endpoint assay using zebrafish larvae exposed for 120 hours post fertilization on a 96-well plate.Tanguay_ZF_120hpf_MORT_legacy is one of one assay component(s) measured or calculated from the Tanguay_ZF_120hpf_legacy assay. It is designed to make measurements of embryonic mortality as detected with brightfield microscopy of developing zebrafish embryos.Data from the assay component Tanguay_ZF_120hpf_MORT_legacy was analyzed into 1 assay endpoints. This assay endpoint, Tanguay_ZF_120hpf_MORT_legacy, was analyzed in the positive analysis fitting direction relative to DMSO as the negative control and baseline of activity. Using a type of viability reporter, gain-of-signal activity can be used to understand changes in developmentals as they relate to the whole embryo. To generalize the intended target to other relatable targets, this assay endpoint is annotated to the embryonic mortality intended target family, where the subfamily is embryonic mortality.
Zebrafish husbandry: Tropical 5D wild-type adult zebrafish were housed in at an approximate density of 1000 per 100 gallon tank at the Sinnhuber Aquatic Research Laboratory, Oregon State University, Corvallis, OR. Each tank was kept at standard laboratory conditions of 28C on a 14-h light/10-h dark photoperiod in fish water consisting of reverse osmosis water supplemented with a commercially available salt (Instant Ocean). Spawning funnels were placed into the tanks the night prior, and embryos were collected and staged. To increase bioavailability, the chorion was enzymatically removed using pronase (63.6mg/ml, >/= 3.5U/mg, Sigma-Aldrich: P5147) at 4 hours post fertilization (hpf) using a custom automated dechorionator.Chemical exposures: Six hpf dechorionated embryos were placed 1 embryo per well in a 96-well plate prefilled with 90 ul of EM using automated embryo placement systems (AEPS). Ten microliters of each row of dilution plate 2 was added to 2 exposure plates. The final DMSO concentration used was 0.64% (vol/vol). Thirty-two embryos were also exposed to 5uM trimethyltin chloride (positive control). Plates were sealed to prevent evaporation and foil covered to reduce light exposure and kept in a 28C incubator. Embryos were statically exposed until 120 hpf. At 24 hpf, embryos were assessed for photomotor response using a custom photomotor response analysis tool (PRAT) and for developmental toxicity endpoints (MO24: mortality at 24 hpf, DP: developmental progression, SM: spontaneous movement, and NC: notochord distortion). At 120 hpf, locomotor activity was measured using Viewpoint Zebralab and assessed for 18 endpoints. Zebrafish acquisition and analysis program (ZAAP), a custom program designed to inventory, acquire, and manage zebrafish data, was used to collect developmental endpoints as either present or absent (i.e., binary responses were recorded). If mortality occurred for an embryo (at either 24 or 120 hpf), the non-mortality endpoints were not measured.
For the compound `Oc1ccc2ccccc2c1`, the compound was called inactive.
The same measure, in the same setting: the value for `C[C@]12CC[C@@H]3c4ccc(O)cc4CC[C@H]3[C@@H]1CCC2=O` was “inactive”.
Turning to `CCCC(=O)OCCC(C)C`, the outcome was inactive.
The same measure, in the same setting: the result for `Cc1cc2c(cc1C(F)(F)F)N(C(=O)Nc1ccc(Oc3cccnc3C)nc1)CC2` reads “inactive”; that for `c1ccc2ccccc2c1`, “inactive”; that for `CC1=CC(=O)/C(=C(/C)O)C(=O)O1`, “inactive”.
The same measure, in the same setting: the result for `CCCCOC(=O)c1ccc(O)cc1` reads “inactive”; that for `CN1C(=O)CC[C@H]1c1cccnc1`, “inactive”; that for `OCCO`, “inactive”.
With `CC(C)(C)c1cc(/C=C2\SC(N)=NC2=O)cc(C(C)(C)C)c1O`, the AC50 is 25.5 µM (active).
As for `Cc1cccc2ccccc12`, the result was inactive.
For `CC/C(=C(/CC)c1ccc(O)cc1)c1ccc(O)cc1`, the AC50 is 10.8 µM (active).
Turning to `Cc1cc(F)ccc1-c1cc(N2CC[C@@H](O)[C@H]2CO)ncc1N(C)C(=O)C(C)(C)c1cc(C(F)(F)F)cc(C(F)(F)F)c1`, the call was inactive.
Still for that read-out and setting: the result for `O=C(O)c1ccccc1C(=O)OCc1ccccc1` reads “inactive”.
Regarding `CN(C)c1ccc(C(=C2C=CC(=[N+](C)C)C=C2)c2ccc(N(C)C)cc2)cc1`, the AC50 was 0.577 µM (active).
As to `Cc1occc1C(=O)Nc1ccc(C(=O)N2CCC(F)(F)/C(=C\C(=O)N3CCC(N4CCCCC4)CC3)c3ccccc32)cc1`, the compound was called inactive.
On the same count and under the same terms, the value for `CCCCCCCCOc1ccc(C(=O)c2ccccc2)c(O)c1` was “inactive”.
On to `O=C=NCCCCCCN=C=O`, for which the compound was classed as inactive.
Same read-out and setting: the result for `O=C1CCC(C2CCCCC2)CC1` reads “inactive”.
Take `O=c1c(-c2ccc(O)cc2)coc2cc(O)cc(O)c12`: the AC50 is 26.1 µM (active).
Same read-out and setting: the result for `CCOC(=O)O[C@H](C)OC(=O)c1ccc2c(c1)cc(C(=O)NC1CCN(C(C)C)CC1)n2Cc1cc(-c2ccc(Cl)s2)on1` reads 23.7 µM (active).
`CCCOC(=O)c1cc(O)c(O)c(O)c1`: the call was inactive.
In the case of `CC1(C)NC(=O)N(c2ccc([N+](=O)[O-])c(C(F)(F)F)c2)C1=O`, the compound was called inactive.
On the same count and under the same terms, the value for `CCN(Cc1cccc(S(=O)(=O)O)c1)c1ccc(C(=C2C=CC(=[N+](CC)Cc3cccc(S(=O)(=O)O)c3)C=C2)c2ccccc2S(=O)(=O)[O-])cc1` was “inactive”.
In the case of `CCCCCCCCCCCO`, the compound was called inactive.
On to `CN(C)C(=O)C1(N2CCCCC2)CCN(CC[C@@]2(c3ccc(Cl)c(Cl)c3)CN(C(=O)c3ccccc3)CCO2)CC1`, for which the AC50 was 16.4 µM (active).
On to `O=c1ccc2ccccc2o1`, for which the call was inactive.
Regarding `CC[C@H](NC(=O)c1cc(F)ccc1NS(=O)(=O)c1cccc2cccnc12)c1ccccc1`, the outcome was inactive.
Regarding `CO[C@H]1/C=C/O[C@@]2(C)Oc3c(C)c(O)c4c(O)c(c(/C=N/N5CCN(C)CC5)c(O)c4c3C2=O)NC(=O)/C(C)=C\C=C\[C@H](C)[C@H](O)[C@@H](C)[C@@H](O)[C@@H](C)[C@H](OC(C)=O)[C@@H]1C`, the result was inactive.
Same read-out and setting: the value for `O=C1O[C@H]([C@@H](O)CO)C(O)=C1O` was “inactive”; that for `O=c1[nH]sc2ccccc12` was “inactive”.
Take `NCc1cccc(C2CCN(C(=O)c3ccc(C#Cc4ccccc4F)o3)CC2)c1`: the AC50 was 12 µM (active).
For `CCN(CC)C(=O)c1cc(S(=O)(=O)Cc2ccccc2)c(N2CCC(c3ccccc3)CC2)cc1N(CC)CCN(C)C`, the AC50 is 11.7 µM (active).
Consider `Cc1ncc(CO)c(CO)c1O`, for which the result was inactive.
With `Cc1ccc2oc(CN(Cc3ccccc3)C(=O)Nc3c(F)cc(F)cc3F)c(-c3ccc(Cl)cc3)c2c1`, the call was inactive.
On the same count and under the same terms, the result for `Clc1ccccc1C(c1ccccc1)(c1ccccc1)n1ccnc1` reads “inactive”.
On the same count and under the same terms, the result for `Cc1ccc(C(C)C)cc1` reads “inactive”.
Same read-out and setting: the value for `c1ccc2n[nH]nc2c1` was “inactive”; that for `O=CCCCC=O` was “inactive”; that for `OC12N=C(c3ccccc3)SC1Cc1cc(Cl)ccc12` (stereo not given) was “inactive”.

For orientation: AC50 means the midpoint of the concentration-response curve, whichever way the signal moves.
